Test results reported in paper PMC5540273 (PLoS ONE, 2017).

What was measured:
Details in all cases: concentration: 1 μM, replicates: in singlicate; n = 1
[1] = tested on: FLT3
[2] = tested on: FLT4
[3] = tested on: FRK
[4] = tested on: FYN
[5] = tested on: GAK
[6] = tested on: T1, GCN2(Kin.Dom.2,S808G)
T1 construct: gene EIF2AK4

[7] = tested on: GRK1
[8] = tested on: T2, GRK2
T2 construct: gene ADRBK1

[9] = tested on: T3, GRK3
T3 construct: gene ADRBK2

[10] = tested on: GRK4
[11] = tested on: GRK7
[12] = tested on: GSK3A
[13] = tested on: GSK3B
[14] = tested on: T4, HASPIN
T4 construct: gene GSG2

[15] = tested on: HCK
[16] = tested on: HIPK1
[17] = tested on: HIPK2
[18] = tested on: HIPK3
[19] = tested on: HIPK4
[20] = tested on: HPK1
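Also: KINOMEscan kinase panel screen.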

Structure (SMILES) | %Inh [1] | %Inh [2] | %Inh [3] | %Inh [4] | %Inh [5] | %Inh [6] | %Inh [7] | %Inh [8] | %Inh [9] | %Inh [10] | %Inh [11] | %Inh [12] | %Inh [13] | %Inh [14] | %Inh [15] | %Inh [16] | %Inh [17] | %Inh [18] | %Inh [19] | %Inh [20]
COc1ccc(CNC(=O)NC2CCN(c3ccnc(Nc4cc(OC)c(OC)c(OC)c4)n3)C2)cc1 (stereo not drawn) [GSK1379748] | 71% | 26% | 5% | 22% | 16% | 0% | 0% | 0% | 40% | 0% | 0% | 7% | 0% | 38% | 0% | 0% | 8% | 33% | 0% | 53%
Cl.NC(=O)c1cccc(Nc2nccc(Nc3ccc(Oc4cccc(Cl)c4)c(Cl)c3)n2)c1 [GW659008] | 54% | 0% | 24% | 59% | 43% | 11% | 0% | 0% | 18% | 15% | 0% | 0% | 0% | 0% | 72% | 0% | 0% | 0% | 0% | 37%
Cc1c(Cn2ccn3c(=O)cc(N4CCOCC4)nc23)cccc1C(F)(F)F [GSK2289044] | 0% | 0% | 0% | 30% | 10% | 0% | 0% | 0% | 0% | 0% | 0% | 1% | 8% | 0% | 0% | 0% | 0% | 24% | 0% | 15%
O=C(Nc1ccc2c(c1)OCO2)NC1CCN(c2ccnc(Nc3ccc(F)cc3)n2)C1 (stereo not drawn) [GSK1379724] | 0% | 0% | 11% | 9% | 0% | 6% | 0% | 0% | 93.7% | 0% | 0% | 1% | 16% | 0% | 0% | 0% | 0% | 1% | 0% | 45%
Cc1cccc(-c2cc(Nc3ccncc3)c3ccccc3n2)n1 [GSK223675] | 0% | 0% | 0% | 40% | 0% | 0% | 0% | 0% | 0% | 0% | 0% | 17% | 12% | 0% | 0% | 0% | 0% | 5% | 0% | 12%
CS(=O)(=O)c1ccc(-c2nc3n(c2-c2ccncc2)CCC3)cc1 [SKF-105942] | 0% | 0% | 16% | 12% | 7% | 9% | 7% | 0% | 24% | 23% | 0% | 0% | 10% | 0% | 0% | 0% | 0% | 8% | 0% | 37%
Clc1cc(Cl)cc(Nc2ccnc(Nc3cc(Cl)cc(Cl)c3)n2)c1 [GSK175726] | 0% | 0% | 45% | 8% | 30% | 0% | 100% | 0% | 7% | 0% | 0% | 30% | 0% | 0% | 10% | 32% | 1% | 7% | 0% | 38%
Cc1cccc(-c2nc(Nc3ccc4[nH]ncc4c3)c3ccccc3n2)n1 [GW857175] | 13% | 6% | 3% | 0% | 0% | 5% | 3% | 40% | 0% | 10% | 4% | 14% | 21% | 68% | 0% | 0% | 20% | 35% | 3% | 54%
Cc1ccc(NC(=O)Nc2cc(C(C)(C)C)nn2-c2ccccc2)cc1 [GSK1014915] | 98.6% | 15% | 22% | 4% | 11% | 9% | 9% | 0% | 92.4% | 7% | 0% | 0% | 13% | 0% | 0% | 0% | 0% | 13% | 0% | 25%
